Results from the supplement of paper PMC11732987, “Enantioselective OTUD7B fragment discovery through chemoproteomics screening and high-throughput optimisation” (Communications Chemistry, 2025).
A number with no mark means an inactive call.

Legend:
Test in all cases: log2 ratio of Biotin-Ahx-Ub-VS probe labelling (fragment/DMSO); higher = less target engagement (more negative = stronger competition), active = hit call of the paper (q ≤ 0.05, log2 ratio ≤ -1)
Conditions in all cases: compound concentration: 200 uM; treatment time: 3 h
OTUD6B = target: T1, OTUD6B (UniProt Q8N6M0)
T1 sequence (whole entry): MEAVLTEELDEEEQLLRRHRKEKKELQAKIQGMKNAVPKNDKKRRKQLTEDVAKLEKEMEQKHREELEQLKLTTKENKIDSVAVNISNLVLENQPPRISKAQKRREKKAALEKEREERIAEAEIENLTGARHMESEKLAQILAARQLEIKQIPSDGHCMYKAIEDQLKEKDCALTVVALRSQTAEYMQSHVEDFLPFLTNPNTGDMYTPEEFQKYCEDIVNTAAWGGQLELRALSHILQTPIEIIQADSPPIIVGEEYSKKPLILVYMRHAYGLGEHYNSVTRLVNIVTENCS
Method in brief: (§1)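 Labelling with Biotin-Ahx-Ub-VS (0.5 µM final, 1 h) followed a 3 h triplicate treatment of HEK293T lysate (495 µg per sample, Tris/CHAPS/IGEPAL buffer with protease inhibitors) with fragment at 200 µM or vehicle. Labelled DUBs were NeutrAvidin-enriched, digested with LysC and trypsin, and run by diaPASEF LC-MS/MS. The values, average log2 fragment/vehicle ratios by unpaired t-test, come from global-median-normalised Spectronaut label-free quantities. Proteins with ≥2 unique peptides were used.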

OTUD7B = target: T2, OTUD7B (UniProt Q6GQQ9)
T2 sequence (whole entry): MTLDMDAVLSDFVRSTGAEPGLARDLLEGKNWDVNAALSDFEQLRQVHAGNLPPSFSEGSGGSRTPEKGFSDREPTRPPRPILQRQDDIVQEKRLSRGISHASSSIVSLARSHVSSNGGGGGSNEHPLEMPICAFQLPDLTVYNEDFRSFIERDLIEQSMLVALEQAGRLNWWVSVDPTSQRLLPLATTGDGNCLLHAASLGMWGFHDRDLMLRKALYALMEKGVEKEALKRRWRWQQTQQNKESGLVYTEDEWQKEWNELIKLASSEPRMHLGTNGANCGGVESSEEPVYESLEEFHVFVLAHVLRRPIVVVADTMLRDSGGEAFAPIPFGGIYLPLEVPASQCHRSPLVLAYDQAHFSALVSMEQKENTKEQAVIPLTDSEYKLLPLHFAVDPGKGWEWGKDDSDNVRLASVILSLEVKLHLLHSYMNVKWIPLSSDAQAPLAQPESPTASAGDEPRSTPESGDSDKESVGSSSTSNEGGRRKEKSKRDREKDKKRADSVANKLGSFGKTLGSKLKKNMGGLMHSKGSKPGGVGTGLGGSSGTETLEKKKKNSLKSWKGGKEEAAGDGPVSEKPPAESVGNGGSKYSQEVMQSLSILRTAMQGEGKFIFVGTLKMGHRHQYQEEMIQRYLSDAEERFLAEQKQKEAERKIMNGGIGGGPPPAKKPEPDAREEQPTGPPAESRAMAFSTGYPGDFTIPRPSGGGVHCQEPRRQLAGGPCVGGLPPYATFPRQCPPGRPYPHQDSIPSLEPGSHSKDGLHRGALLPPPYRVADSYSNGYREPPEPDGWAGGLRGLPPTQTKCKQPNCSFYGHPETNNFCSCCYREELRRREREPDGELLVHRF
Method in brief: as §1

PRPF8 = PRPF8 (UniProt Q6P2Q9)
Method in brief: as §1

PSMD7 = target: T3, PSMD7 (UniProt P51665)
T3 sequence (whole entry): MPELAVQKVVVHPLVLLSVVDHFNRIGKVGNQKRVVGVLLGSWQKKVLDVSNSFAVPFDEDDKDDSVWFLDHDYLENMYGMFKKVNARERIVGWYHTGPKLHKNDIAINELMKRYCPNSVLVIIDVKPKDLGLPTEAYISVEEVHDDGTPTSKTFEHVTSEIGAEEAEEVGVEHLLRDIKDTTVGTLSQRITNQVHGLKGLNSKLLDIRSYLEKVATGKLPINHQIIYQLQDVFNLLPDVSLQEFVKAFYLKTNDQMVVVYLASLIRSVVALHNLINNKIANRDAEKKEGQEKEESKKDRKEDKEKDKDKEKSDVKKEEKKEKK
Method in brief: as §1

UCHL1 = UCHL1 (UniProt P09936)
Method in brief: as §1

UCHL3 = target: T4, UCHL3 (UniProt P15374)
T4 sequence (whole entry): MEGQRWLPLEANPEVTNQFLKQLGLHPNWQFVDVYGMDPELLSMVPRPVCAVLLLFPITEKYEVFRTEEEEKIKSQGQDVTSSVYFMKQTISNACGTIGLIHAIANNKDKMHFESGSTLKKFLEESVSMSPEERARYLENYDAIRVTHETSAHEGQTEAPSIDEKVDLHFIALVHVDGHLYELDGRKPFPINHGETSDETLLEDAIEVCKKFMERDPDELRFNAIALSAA
Method in brief: as §1

UCHL5 = target: T5, UCHL5 (UniProt Q9Y5K5)
T5 sequence (whole entry): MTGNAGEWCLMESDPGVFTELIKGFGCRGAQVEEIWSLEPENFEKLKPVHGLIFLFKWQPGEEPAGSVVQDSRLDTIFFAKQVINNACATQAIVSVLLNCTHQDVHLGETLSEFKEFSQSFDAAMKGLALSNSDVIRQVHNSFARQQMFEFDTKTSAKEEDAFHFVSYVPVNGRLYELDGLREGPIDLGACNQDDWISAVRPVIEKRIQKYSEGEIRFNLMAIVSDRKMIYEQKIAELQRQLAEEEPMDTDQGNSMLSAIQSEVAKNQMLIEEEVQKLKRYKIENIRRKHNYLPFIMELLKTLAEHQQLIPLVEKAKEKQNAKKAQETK
Method in brief: as §1

USP10 = USP10 (UniProt Q14694)
Method in brief: as §1

USP15 = target: T6, USP15 (UniProt Q9Y4E8)
T6 sequence (whole entry): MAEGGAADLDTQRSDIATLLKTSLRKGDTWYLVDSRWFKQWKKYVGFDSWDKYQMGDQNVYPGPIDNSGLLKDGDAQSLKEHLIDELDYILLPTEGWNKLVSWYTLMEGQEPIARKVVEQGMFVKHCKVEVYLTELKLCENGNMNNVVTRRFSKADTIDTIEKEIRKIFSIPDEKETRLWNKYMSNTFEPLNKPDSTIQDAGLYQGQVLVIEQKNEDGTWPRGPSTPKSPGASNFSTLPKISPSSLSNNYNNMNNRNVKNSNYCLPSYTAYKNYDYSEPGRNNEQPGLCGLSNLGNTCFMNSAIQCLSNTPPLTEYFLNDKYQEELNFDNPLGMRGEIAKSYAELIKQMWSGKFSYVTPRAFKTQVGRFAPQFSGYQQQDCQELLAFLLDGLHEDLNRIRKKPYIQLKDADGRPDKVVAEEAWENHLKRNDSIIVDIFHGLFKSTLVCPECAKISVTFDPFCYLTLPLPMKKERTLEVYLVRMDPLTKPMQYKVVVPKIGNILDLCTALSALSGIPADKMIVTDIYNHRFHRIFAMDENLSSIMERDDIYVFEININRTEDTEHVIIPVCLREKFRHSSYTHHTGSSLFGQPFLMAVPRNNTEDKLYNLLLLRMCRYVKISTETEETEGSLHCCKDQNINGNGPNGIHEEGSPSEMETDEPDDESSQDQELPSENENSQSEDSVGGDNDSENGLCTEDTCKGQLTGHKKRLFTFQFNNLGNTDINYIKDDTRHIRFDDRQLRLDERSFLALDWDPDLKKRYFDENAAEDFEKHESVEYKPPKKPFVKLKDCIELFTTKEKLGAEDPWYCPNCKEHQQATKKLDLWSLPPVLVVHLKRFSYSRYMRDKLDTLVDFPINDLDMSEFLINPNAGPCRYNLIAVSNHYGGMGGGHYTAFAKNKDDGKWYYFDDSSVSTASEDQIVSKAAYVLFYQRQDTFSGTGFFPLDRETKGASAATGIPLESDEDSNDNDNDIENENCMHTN
Method in brief: as §1

USP16 = USP16 (UniProt Q9Y5T5)
Method in brief: as §1

Sequence of UCHL1 (P09936 whole entry, looked up): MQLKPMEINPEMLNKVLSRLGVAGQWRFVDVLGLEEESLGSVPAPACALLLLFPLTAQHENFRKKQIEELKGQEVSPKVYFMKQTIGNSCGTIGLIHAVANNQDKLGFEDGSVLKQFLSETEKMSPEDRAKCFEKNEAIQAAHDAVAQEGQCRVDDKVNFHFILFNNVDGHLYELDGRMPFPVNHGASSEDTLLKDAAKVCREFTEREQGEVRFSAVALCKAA
Sequence of USP10 (Q14694 whole entry): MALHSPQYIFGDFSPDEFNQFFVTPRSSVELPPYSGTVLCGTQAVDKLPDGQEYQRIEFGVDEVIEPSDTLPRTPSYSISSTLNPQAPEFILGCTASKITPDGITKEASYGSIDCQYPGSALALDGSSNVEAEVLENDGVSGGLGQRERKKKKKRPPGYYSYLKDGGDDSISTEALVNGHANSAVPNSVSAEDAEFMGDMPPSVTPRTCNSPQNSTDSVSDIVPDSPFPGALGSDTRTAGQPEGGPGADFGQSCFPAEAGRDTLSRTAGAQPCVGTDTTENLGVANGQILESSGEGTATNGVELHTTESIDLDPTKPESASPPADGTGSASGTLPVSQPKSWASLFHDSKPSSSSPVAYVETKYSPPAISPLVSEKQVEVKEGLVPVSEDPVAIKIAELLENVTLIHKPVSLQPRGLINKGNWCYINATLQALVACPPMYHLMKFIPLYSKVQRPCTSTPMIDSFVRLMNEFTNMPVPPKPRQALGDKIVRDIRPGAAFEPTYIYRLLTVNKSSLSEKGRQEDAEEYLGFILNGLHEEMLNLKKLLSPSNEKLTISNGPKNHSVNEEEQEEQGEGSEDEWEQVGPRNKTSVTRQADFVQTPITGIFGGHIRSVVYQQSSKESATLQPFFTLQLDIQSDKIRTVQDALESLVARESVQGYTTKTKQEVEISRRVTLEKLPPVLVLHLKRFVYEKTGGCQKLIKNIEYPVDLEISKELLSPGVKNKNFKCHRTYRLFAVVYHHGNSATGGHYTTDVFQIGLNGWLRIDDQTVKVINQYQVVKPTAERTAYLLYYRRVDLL
Sequence of USP16 (Q9Y5T5 whole entry, looked up): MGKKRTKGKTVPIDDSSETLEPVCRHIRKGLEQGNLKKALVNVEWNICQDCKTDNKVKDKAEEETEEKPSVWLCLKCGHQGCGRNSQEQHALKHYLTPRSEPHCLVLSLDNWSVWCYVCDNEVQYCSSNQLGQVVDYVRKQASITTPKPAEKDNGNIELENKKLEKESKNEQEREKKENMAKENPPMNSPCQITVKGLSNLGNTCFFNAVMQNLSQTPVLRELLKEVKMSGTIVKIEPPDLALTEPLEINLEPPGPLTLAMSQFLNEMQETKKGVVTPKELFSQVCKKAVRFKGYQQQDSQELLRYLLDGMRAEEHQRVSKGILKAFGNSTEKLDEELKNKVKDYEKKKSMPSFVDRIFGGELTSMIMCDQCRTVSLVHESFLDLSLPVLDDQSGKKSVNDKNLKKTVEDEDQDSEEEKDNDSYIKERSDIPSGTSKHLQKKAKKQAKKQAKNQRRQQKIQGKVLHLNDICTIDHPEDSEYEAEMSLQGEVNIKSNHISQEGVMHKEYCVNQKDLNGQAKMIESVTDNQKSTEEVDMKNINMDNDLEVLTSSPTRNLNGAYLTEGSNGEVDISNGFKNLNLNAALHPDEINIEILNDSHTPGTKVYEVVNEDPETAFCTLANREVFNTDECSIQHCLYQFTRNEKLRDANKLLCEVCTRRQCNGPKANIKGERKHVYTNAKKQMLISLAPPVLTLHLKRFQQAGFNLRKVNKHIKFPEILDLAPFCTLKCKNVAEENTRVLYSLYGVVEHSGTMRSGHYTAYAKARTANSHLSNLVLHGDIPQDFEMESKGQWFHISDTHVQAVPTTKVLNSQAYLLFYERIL

CC(NC(=O)CCl)c1cccc(Cl)c1 (stereo not given)
log2 ratio of Biotin-Ahx-Ub-VS probe labelling (OTUD6B): -0.345 | log2 ratio of Biotin-Ahx-Ub-VS probe labelling (OTUD7B): -1.21 (active) | log2 ratio of Biotin-Ahx-Ub-VS probe labelling (PRPF8): -0.202 | log2 ratio of Biotin-Ahx-Ub-VS probe labelling (PSMD7): -0.316 | log2 ratio of Biotin-Ahx-Ub-VS probe labelling (UCHL1): -1.58 (active) | log2 ratio of Biotin-Ahx-Ub-VS probe labelling (UCHL3): -0.204 | log2 ratio of Biotin-Ahx-Ub-VS probe labelling (UCHL5): -0.426 | log2 ratio of Biotin-Ahx-Ub-VS probe labelling (USP10): -0.136 | log2 ratio of Biotin-Ahx-Ub-VS probe labelling (USP15): -0.301 | log2 ratio of Biotin-Ahx-Ub-VS probe labelling (USP16): 0.118
